# In PubChem BioAssay (EPA / NIEHS):
# Activity calls are given as the source filed them. How the source made its calls: active means hit-call score of the fitted dose curve at least 0.9, where 1 is the maximum; inactive means score below 0.9.
# Test: APR_HepG2_p53Act_1hr: Apredica 1-hour HepG2 Assay for p53 Activation (AID 2282671)
# Details: high-content imaging, actives raise or lower the signal
# Experimental: APR_HepG2_1hr is a cell-based, multiplexed-readout assay that uses HepG2, a human liver cell line, with measurements taken at 1 hour after chemical dosing in a 384-well plate.APR_HepG2_p53Act_1hr is one of 10 assay component(s) measured or calculated from the APR_HepG2_1hr assay. It is designed to make measurements of dna content, a form of viability reporter, as detected with fluorescence intensity signals by HCS Fluorescent Imaging technology.Data from the assay component APR_HepG2_p53Act_1hr was analyzed into 1 assay endpoint. This assay endpoint, APR_HepG2_p53Act_1hr, was analyzed with bidirectional fitting relative to DMSO as the negative control and baseline of activity. Using a type of viability reporter, measures of protein for gain or loss-of-signal activity can be used to understand the signaling at the pathway-level as they relate to the gene TP53. Furthermore, this assay endpoint can be referred to as a primary readout, because this assay has produced multiple assay endpoints where this one serves a signaling function. To generalize the intended target to other relatable targets, this assay endpoint is annotated to the dna binding intended target family, where the subfamily is tumor suppressor.
# Cells were treated with dimethyl sulfoxide (DMSO) as a solvent control at a final concentration of 0.5% v/v or with compounds in DMSO with a resulting final DMSO concentration of 0.5% v/v. Compound treatment was done at concentrations of 0.39, 0.78, 1.56, 3.12, 6.24, 12.5, 25, 50, 100, and 200 uM in duplicate on each plate. Cells were treated with compounds for 1, 24, or 72 hr. Carbonyl […] m-chloro-phenylhydrazone (CCCP) and taxol were used as positive controls for mitochondrial function and cytoskeletal stability, respectively; DMSO served as the negative control for this experiment. Cells were fixed by the direct addition of 50 uL formaldehyde in Hank's Balanced Salt Solution (HBSS) to a final concentration of 3.7%. After incubation in the fixation medium for 30 min at room temperature (293-298 K), cells were rinsed twice with HBSS and treated with cell permeabilization buffer (16 uL of 0.5% Triton X-100) for 10 min at room temperature (293-298 K) before labeling. For mitochondrial membrane potential and mitochondrial measurements, pre-fixed cells were incubated with 50 uL of MitoTracker Red CMXRos (Invitrogen) at a concentration of 250 nM for 30 min before fixation. In the remaining cases, post-fixed cells were labeled by incubation with a multiplexed mixture of primary antibodies in HBSS for 60 min at room temperature (293-298 K) to detect immunoreactivity of c-Jun (1:500), phospho-histone H3 (1:100), phospho-histone H2A.x (1:200), p53 (1:400), alpha-tubulin (1:200) and Hoechst 33342 (2 ug/mL). Cells were labeled for multiplexed imaging on two separate plates: a) Hoechst 33342, MitoTracker Red, phospho-histone H3, and alpha-tubulin, and b) Hoechst 33342, phospho-histone H2A.x, and c-Jun. A final rinse with HBSS (50 uL) was performed before analysis. The primary and secondary antibodies for the proteins were phospho-histone H3 (rabbit anti-phospho-histone H3 and FITC-donkey anti-rabbit IgG), phospho-histone H2A.x (mouse anti-phospho-histone H2A.x and FITC-donkey anti-mouse IgG), c-Jun (rabbit anti-phospho-c-Jun and Cy3-donkey anti-rabbit IgG), p53 (sheep anti-p53 and Cy5-donkey anti-sheep IgG), alpha-tubulin (mouse anti-alpha-tubulin and Cy5-donkey anti-mouse IgG). These antibodies are available as the CellCiphr HepG2 assay kit (Millipore).Digital images of each well were captured using a Cellomics ArrayScan VTI (Thermo Scientific Cellomics) (0.8 NA objective, 0.63x optical coupler, and XF-93 filter set) at 20x magnification. The images were acquired using the autofocus feature of the ArrayScan instrument, which entails the following steps. First, the camera focuses on channel 1 (Hoechst 33342), where nuclei are identified. Second, a Z offset of 1 um is used for capturing mitochondria (MitoTracker Red). […]
row,SMILES,outcome
1,COc1nn(CSP(=S)(OC)OC)c(=O)s1,inactive
2,CC(C)(C)C(O)C(Oc1ccc(Cl)cc1)n1cncn1 (stereo not given),inactive
3,CNC(=O)Oc1cccc(N=CN(C)C)c1,inactive
4,CC(C)OC(=O)Nc1cccc(Cl)c1,inactive
5,CC(C)N(C(=O)COc1nnc(C(F)(F)F)s1)c1ccc(F)cc1,inactive
6,O=C(Nc1ccccc1)Nc1cnns1,inactive
7,COC(=O)c1ccccc1CS(=O)(=O)NC(=O)Nc1nc(OC)cc(OC)n1,inactive
8,O=C1c2ccccc2C(=O)N1SC(Cl)(Cl)Cl,inactive
9,CCS(=O)(=O)c1cccnc1S(=O)(=O)NC(=O)Nc1nc(OC)cc(OC)n1,inactive
10,Cc1cc(C)nc(NC(=O)NS(=O)(=O)c2ccccc2C(=O)OC2COC2)n1,inactive
11,CCc1ccc(C(=O)NN(C(=O)c2cc(C)cc(C)c2)C(C)(C)C)cc1,inactive
12,O=C(O)COc1ccc(Cl)cc1Cl,inactive
13,CC(C)(C)C(O)/C(=C\c1ccc(Cl)cc1Cl)n1cncn1 (stereo not given),inactive
14,CCOCN(C(=O)CCl)c1c(C)cccc1CC,inactive
15,C[C@H]1[C@H](c2ccc(Cl)cc2)SC(=O)N1C(=O)NC1CCCCC1,inactive
16,COC(=O)c1ccccc1S(=O)(=O)NC(=O)N(C)c1nc(C)nc(OC)n1,inactive
17,CCC(C)(NC(=O)c1cc(Cl)c(C)c(Cl)c1)C(=O)CCl (stereo not given),inactive
18,CCCN(CCOc1c(Cl)cc(Cl)cc1Cl)C(=O)n1ccnc1,inactive
19,CCOc1nc(NC)nc(NC(=O)NS(=O)(=O)c2ccccc2C(=O)OC)n1,inactive
20,CC[C@H](C)[C@H]1O[C@]2(C=C[C@@H]1C)C[C@@H]1C[C@@H](C/C=C(\C)[C@@H](O[C@H]3C[C@H](OC)[C@@H](O[C@H]4C[C@H](OC)[C@@H](O)[C@H](C)O4)[C@H](C)O3)[C@@H](C)/C=C/C=C3\CO[C@@H]4[C@H](O)C(C)=C[C@@H](C(=O)O1)[C@]34O)O2 (tested in a mixture with another compound),inactive

row,SMILES,outcome
1,OCCOc1ccccc1,inactive
2,CN1CSC(=S)N(C)C1,inactive
3,CC1(c2ccc(Oc3ccccc3)cc2)OC(=O)N(Nc2ccccc2)C1=O (stereo not given),inactive
4,CCC(C)(C)C(=O)OC1=C(c2ccc(Cl)cc2Cl)C(=O)OC12CCCCC2,inactive
5,[2H]C1([2H])[n+]2ccccc2-c2cccc[n+]2C1([2H])[2H],inactive
6,COC(=O)c1ccccc1S(=O)(=O)NC(=O)Nc1nc(C)nc(OC)n1,inactive
7,COP(=S)(OC)Oc1ccc(SC)c(C)c1,inactive
8,O=C(O)C(F)(F)C(F)(F)C(F)(F)C(F)(F)C(F)(F)C(F)(F)C(F)(F)F,inactive
9,CNC(=O)Oc1ccccc1OC(C)C,inactive
10,COP(=S)(OC)Oc1ccc([N+](=O)[O-])cc1,inactive
11,Oc1cc(Cl)ccc1Oc1ccc(Cl)cc1Cl,inactive
12,Oc1ccc(Cl)cc1Cc1ccccc1,inactive
13,O=[N+]([O-])c1c(Cl)c(Cl)c(Cl)c(Cl)c1Cl,inactive
14,CC1(C)C(C=C(Cl)Cl)C1C(=O)OC(C#N)c1ccc(F)c(Oc2ccccc2)c1 (stereo not given),inactive
15,COc1cc(OC)nc(NC(=O)NS(=O)(=O)c2cc(NC=O)ccc2C(=O)N(C)C)n1,inactive
16,ClC1C(Cl)C(Cl)C(Cl)C(Cl)C1Cl (stereo not given),inactive
17,O=S(=O)(O)C(F)(F)C(F)(F)C(F)(F)C(F)(F)C(F)(F)C(F)(F)C(F)(F)C(F)(F)F,inactive
18,N#Cc1c(Cl)c(Cl)c(Cl)c(C#N)c1Cl,inactive
19,O=C(O)CCCOc1ccc(Cl)cc1Cl,inactive
20,O=S1OCC2C(CO1)C1(Cl)C(Cl)=C(Cl)C2(Cl)C1(Cl)Cl (stereo not given),inactive
